The values that follow come from PubChem BioAssay (NCI).

About 79,000 compounds went through this panel and 15% of them were active in at least one assay; those are over-represented in the sample as a whole. A number with no mark means an inactive call. Active and inactive are the calls of the source. No stated cut-off is given here; in the data, active means growth inhibition above about 70%; inactive means the rest.

Assay [1] is described as follows: NCI Yeast Anticancer Drug Screen. Data for the rad50 strain (AID 155).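 Further: 0% = growth of vehicle-only cultures of the same strain.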 Particulars: S. cerevisiae rad50 strain growth inhibition; at 50.0 µM; active compounds read high. A digest of the protocol: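 Yeast carrying a defined DNA repair defect were exposed to test compounds, and growth was compared with vehicle-treated controls to give percent inhibition.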
A short description of assay [2]: NCI Yeast Anticancer Drug Screen. Data for the mec2-1 strain (AID 157). Particulars: S. cerevisiae mec2-1 strain, at 50.0 µM, active compounds read high. In outline:
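Strain: mec2-1 (DNA repair/cell cycle alteration). Compound exposure, then growth measured; inhibition expressed relative to vehicle.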

Assay [3] in a line: NCI Yeast Anticancer Drug Screen. Data for the sgs1 mgt1 strain (AID 161).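 Further: 0% = growth of cultures given vehicle only.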 The settings on record: S. cerevisiae sgs1 mgt1 strain, at 50.0 µM, active compounds read high. A digest of the protocol: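 Test agents were incubated with a DNA-repair-mutant yeast strain. Growth was then read and compared against vehicle-treated controls.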
A short description of assay [4]: NCI Yeast Anticancer Drug Screen. Data for the cln2 rad14 strain (AID 165).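 Further: 0% = growth equal to vehicle treated cultures.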 The settings on record: S. cerevisiae cln2 rad14 strain, at 50.0 µM, active compounds read high. In outline: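 Compounds are applied to the cln2 rad14 yeast strain, and growth is then compared with that of vehicle-treated cultures to give inhibition.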
Assay [5] is described as follows: NCI Yeast Anticancer Drug Screen. Data for the bub3 strain (AID 167). The settings on record: S. cerevisiae bub3 mutant strain, at 50.0 µM, active compounds read high. In outline: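 Compounds were applied to a genetically altered yeast strain carrying a cell-cycle control defect. Growth inhibition was scored against vehicle-treated controls.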
The nature of assay [6]: NCI Yeast Anticancer Drug Screen. Data for the mlh1 rad18 strain (AID 175). Particulars: S. cerevisiae mlh1 rad18 strain growth inhibition; at 50.0 µM; active compounds read high. In outline:
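Read-out is yeast growth inhibition, calculated against vehicle-only controls. The compound was applied to a strain engineered with DNA damage repair alterations.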

Turning to `COc1ccc(Nc2nc3ccccc3nc2C(=O)O)cc1OC`, the growth inhibition in assay [1] was -23.9%; in assay [2] it was 12.1%; in assay [3], -9.6%; in assay [4], 6.15%; in assay [5], 26.1%; in assay [6], -33.8%.

On to `O=C(NCCCCCCNC(=O)C1CCCN1C(=O)OCc1ccccc1)C1CCCN1C(=O)OCc1ccccc1` (stereo unspecified), for which the growth inhibition was 0.6% in assay [1]; -24.2% in assay [2]; -8.15% in assay [3]; -1.9% in assay [4]; -5.7% in assay [5]; 6.4% in assay [6].

As to `COc1cc2ccc3c4c(OC)cc5c(c4c[n+](C)c3c2cc1OC)OCO5`, the growth inhibition was 88% (active) in assay [1]; 91.3% (active) in assay [2]; 88.3% (active) in assay [3]; 88.7% (active) in assay [4]; 90% (active) in assay [5]; 87.2% (active) in assay [6].

Turning to `O=C1C=CC(Nc2ccc(Cl)c(Cl)c2)C1Nc1ccc(Cl)c(Cl)c1` (stereo unspecified), the growth inhibition in assay [1] was 39.5%; in assay [2], 36.1%; in assay [3], 42.8%; in assay [4], 28.6%; in assay [5], 26.7%; in assay [6] it was 45%.

On to `CCC(C)C(CO)N=Cc1ccccc1O.O.[Cu]` (stereo unspecified), for which the growth inhibition is 65.3% in assay [1]; 82.3% (active) in assay [2]; 74% (active) in assay [3]; 62% in assay [4]; 80.2% (active) in assay [5]; 83.3% (active) in assay [6].

Turning to `OCC1OC(n2cc(I)c3c(Cl)ncnc32)C(O)C1O` (stereo unspecified), the growth inhibition in assay [1] is 0.7%; in assay [2] it was -15.4%; in assay [3], -4.05%; in assay [4], -36.8%; in assay [5], 1.6%; in assay [6] it was 3.95%.

For the molecule `CCCN1CN(C(C(=O)N[C@@H]2C(=O)N3C(C(=O)O)=C(C)CSC23)c2ccc(O)cc2)CSC1=S` (stereo partly specified), the growth inhibition in assay [1] was 11.8%; in assay [2] it was 7.15%; in assay [3] it was 10.2%; in assay [4] it was -25.8%; in assay [5], -23.6%; in assay [6], 34.4%.

In the case of `CCCCCCCC(=O)N(CC)CC`, the growth inhibition in assay [1] was 13.5%; in assay [2] it was -4.05%; in assay [3], 25.4%; in assay [4], -17.1%; in assay [5] it was 1.6%; in assay [6], 8.75%.

Take `CC1CCC(C(C)(C)O)CC1O` (stereo unspecified): the growth inhibition in assay [1] is -12.9%; in assay [2], 2.05%; in assay [3], 0.9%; in assay [4] it was -9.05%; in assay [5], -16.8%; in assay [6] it was -7.55%.

With `CC(C)=C1OC(=O)C1(C)C`, the growth inhibition in assay [1] was -5.75%; in assay [2] it was 15.7%; in assay [3], 1.5%; in assay [4] it was 17.4%; in assay [5], 5.5%; in assay [6] it was -12.6%.

Regarding `CC1CC(=O)Oc2cc(O)c(O)cc21` (stereo unspecified), the growth inhibition is 11.8% in assay [1]; 7.9% in assay [2]; 7.3% in assay [3]; 4.4% in assay [4]; 14.9% in assay [5]; 16.9% in assay [6].

As for `CCC/C=N/NC(=O)CCCCCCCCCCCCCCCCC`, the growth inhibition is 7.35% in assay [1]; 7.95% in assay [2]; 16.9% in assay [3]; -8.2% in assay [4]; 7.7% in assay [5]; 14.3% in assay [6].

For `CCOCCOCCOC(C)Oc1ccc(Cl)cc1` (stereo unspecified), the growth inhibition was 4.05% in assay [1]; 8.4% in assay [2]; -9.05% in assay [3]; 10.7% in assay [4]; 6.15% in assay [5]; 9.55% in assay [6].

Take `Nc1ccnc(SCCCCc2ccccc2)n1`: the growth inhibition in assay [1] was 15.6%; in assay [2], 64.4%; in assay [3] it was 59%; in assay [4] it was -6.15%; in assay [5] it was 74% (active); in assay [6] it was 64%.

As for `COc1ccc(C2CC2c2ccc(C#N)cc2)cc1` (stereo unspecified), the growth inhibition in assay [1] is 7.05%; in assay [2], -6.4%; in assay [3], -1%; in assay [4], -40.6%; in assay [5] it was 6.25%; in assay [6], -22.8%.

For `COC(=O)/C(=C/c1ccc(OC)cc1)C(C(=O)O)=C1CCCCC1`, the growth inhibition was 20.2% in assay [1]; 9.95% in assay [2]; 7.35% in assay [3]; 9.75% in assay [4]; 2.25% in assay [5]; -8.9% in assay [6].

As for `CCCCCCCC(C(=O)O)C(=O)O`, the growth inhibition in assay [1] was -2.1%; in assay [2] it was 0.4%; in assay [3] it was 10.3%; in assay [4], 10.3%; in assay [5] it was -2.5%; in assay [6] it was 11.5%.

As for `CCNC1(C(=O)O)CCCCC1`, the growth inhibition in assay [1] was 1.4%; in assay [2], -2.15%; in assay [3] it was -1.5%; in assay [4], 9.85%; in assay [5], 2.3%; in assay [6], -0.2%.

Take `COC1(C)O[C@@]2(C)c3ccccc3C(=O)[C@@]2(c2ccccc2)O1` (stereo partly specified): the growth inhibition is -3.35% in assay [1]; -0.05% in assay [2]; 13.1% in assay [3]; -11.5% in assay [4]; 5.4% in assay [5]; 18.5% in assay [6].

`C[C@]12C(=O)C=CCC1=CC[C@@H]1[C@@H]2[C@H]2CC3(O)C(=O)O[C@@]4(C)[C@H]5C[C@@]6(C)[C@@H]7[C@@]2(O)[C@]1(OC[C@H]6C(=O)O5)O[C@]734` (stereo partly specified): the growth inhibition is 9.6% in assay [1]; 16.3% in assay [2]; -9.3% in assay [3]; 1% in assay [4]; -22.4% in assay [5]; -55% in assay [6].

On to `N#CCN1CCOCC1`, for which the growth inhibition in assay [1] was 31.5%; in assay [2], -1.55%; in assay [3], 4.45%; in assay [4], 15.2%; in assay [5] it was 10.2%; in assay [6], 27.1%.
